CYP2C19 inhib: blockers of cytochrome P450 2C19 activity – biochemical, luminescence, ADME assay, primary screen; actives 21% (n = 96,000); P33261; AID 778, 2007; CYP2C19 Supersomes, luciferin-H EGE luminescence, 30 min; inhibition, % at 5 µM;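 active = CYP2C19 inhibition above a set limit at 5 µM in the primary screen, cut at about 50% in these data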;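 note: plate controls were negative control wells for no effect and 2.5 mM tranylcypromine positive control for full effect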
Target sequence (P33261 whole entry, looked up): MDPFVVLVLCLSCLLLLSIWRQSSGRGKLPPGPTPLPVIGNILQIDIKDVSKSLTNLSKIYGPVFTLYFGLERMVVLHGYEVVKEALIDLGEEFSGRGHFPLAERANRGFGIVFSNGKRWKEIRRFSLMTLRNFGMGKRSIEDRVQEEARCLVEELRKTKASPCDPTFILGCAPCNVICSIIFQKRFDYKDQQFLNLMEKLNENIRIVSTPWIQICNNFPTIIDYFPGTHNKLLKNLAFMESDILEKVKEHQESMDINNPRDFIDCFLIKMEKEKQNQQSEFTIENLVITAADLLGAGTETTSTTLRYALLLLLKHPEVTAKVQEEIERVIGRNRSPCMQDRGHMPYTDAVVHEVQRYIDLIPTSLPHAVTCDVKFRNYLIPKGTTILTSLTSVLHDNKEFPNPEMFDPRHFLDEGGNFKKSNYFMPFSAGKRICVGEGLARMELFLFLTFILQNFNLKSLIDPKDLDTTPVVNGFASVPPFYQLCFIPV
CYP2C9 activ: human CYP2C9 activators, primary screen, biochemical, luminescence; Cytochrome P450 2C9 (Homo sapiens), P11712; recombinant CYP2C9, luciferin-H conversion; stronger effect = higher value; factor 1 = untreated enzyme, 0 = blocked; activation factor at 5 µM; actives 1.4% (n = 96,000); AID 1024, 2008;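 active = activation factor of 2 or more for CYP2C9 at a 5 µM dose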;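 note: 0 = sulfaphenazole-blocked wells and 1 = vehicle-only wells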
PostGolgi yeast: phenotypic screen on post-Golgi transport, primary screen; post-Golgi transport phenotypic cell assay; inhibition, % at 10 µM; AID 739, 2007; actives 0.9% (n = 98,000);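 note: yeast cells grown in 1536-well plates; yeast grown about 18 h at 30C before absorbance read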
CYP2C19 act: human CYP2C19 activators, primary screen, biochemical, luminescence | Cytochrome P450 2C19 (Homo sapiens), P33261 | recombinant CYP2C19, luciferin-H EGE luminescence; stronger effect = higher value; 0 = fully inhibited enzyme, 1 = untreated enzyme | activation factor at 5 µM | 96,000 tested, under 10 active | AID 1025, 2008;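 active = activation factor of at least 2 at 5 µM in the primary screen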;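 note: 0 = wells with 2.5 mM tranylcypromine and 1 = vehicle-only wells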
CYP2C9 inh: blockers of cytochrome P450 2C9 activity – biochemical, luminescence, ADME assay, primary screen | P11712 | CYP2C9 Supersomes, luciferin-H conversion | inhibition, % at 5 µM | actives 20% (n = 96,000) | AID 777, 2007;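 active = blocking of liver enzyme CYP2C9 beyond about 50% at 5 µM, limit read from the data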
PostGolgi ctrl: growth inhibition of yeast control strain, primary screen, counter-screen for post-Golgi transport modulator project; efflux-deficient yeast background strain, growth absorbance A615, 16 h; inhibition, % at 10 µM; actives 5% (n = 98,000); AID 738, 2007
* = called active by the depositor; nt = no result given. In the library only some 32% were active in any assay of this set; here they are far more common. Cut-off read from the data, not from the text of the source, unless noted: active = inhibition above about 30%; inactive = the rest.

SMILES	CYP2C19 inhib	CYP2C9 activ	PostGolgi yeast	CYP2C19 act	CYP2C9 inh	PostGolgi ctrl
CCCC1CC(C)(C(=O)CSc2n[nH]c(-c3ccccc3)n2)OC1=O (stereo not given)	49.7	0.6	-9.2	0.5	42.2	2.6
CCCc1cc(N2CCN(c3ccccn3)CC2)n2nc(C)c(-c3ccccc3)c2n1	18.7	0.5	3.7	0.8	53.6*	27.8
CCCc1nc(SC2CCCC2)c2c(=O)n(C)c(=O)n(C)c2n1	-10.1	1	21.6	1.1	-1.9	18.1
O=S(Cc1cc(Oc2ccccc2)nc(-c2ccccc2)n1)c1ccccc1 (stereo not given)	84.4*	0.2	4.5	0.2	77.6*	35.2*
O=c1oc2ccccc2cc1C1=Nn2c(nnc2-c2cccnc2)SC1	10.4	0.8	-1.6	0.9	22.2	10.2
Cc1ncsc1CCOC(=O)c1cccnc1	19.5	0.9	-2.1	0.8	7.2	7.3
CCOc1ccccc1N=c1oc2cc(O)ccc2cc1C(=O)NCC1CCCO1 (stereo not given)	1.8	0.5	-0.3	1	53.4*	4.0
Cc1sc2ncnc(OCC(=O)NCc3cccs3)c2c1C	nt	nt	8.5	nt	nt	3.0
COC(=O)c1ccccc1NC(=S)NC(=O)COc1ccccc1	8.6	0.8	-12.7	0.9	17.8	2.9
CCCCN(CCCC)S(=O)(=O)c1ccc(NC(=O)c2cccs2)cc1	60.2*	0.1	2.0	0.4	90.9*	6.6
CS(=O)(=O)Nc1ccc(C(=O)N2CCN(c3ccccc3F)CC2)cc1	-15.9	0.6	1.0	1.2	38.7	16.9
O=C(CCCCCn1c(=O)[nH]c2ccccc2c1=O)NCCCN1CCN(c2ccccc2F)CC1	33.4	0.6	-6.7	0.7	43.8	4.5
O=C(Nc1ccc2c(c1)OCO2)OCc1ccccc1	91.5*	0.6	-4.2	0.1	38.5	3.0
O=C(c1ccc(=O)oc1)N1CCCc2ccccc21	5.4	0.8	5.1	0.9	17.3	2.6
Cc1ccc(C(=O)Nc2ccccc2SCC2CSc3nc4ccccc4c(=O)n32)cc1 (stereo not given)	34.9	0.7	-17.0	0.7	33.3	-5.4
COc1cc(C(C)=O)ccc1OCC(=O)c1cc(C)n(C2CC2)c1C	58.0*	1.3	-6.4	0.4	-31.5	22.8
COC(=O)c1ccccc1NC(=S)NC(=O)c1ccccc1	56.1*	0.8	0.2	0.4	25.0	2.7
COc1ccc(C2=NN(C(C#N)c3ccc(OC)c(OC)c3)C(c3ccccc3)C2)cc1 (stereo not given)	41.5	0.3	1.9	0.6	68.3*	1.8
CC(C)OC(=O)c1c(-c2ccc(C(C)C)cc2)csc1NC(=O)C1CCCO1 (stereo not given)	-3.9	0.8	-2.5	1	22.6	17.0
CCCS(=O)(=O)Nc1cc(C(F)(F)F)ccc1OCCOC	50.4*	0.8	0.7	0.5	15.3	4.0
CC(C)(C)C(=O)Nc1ccc(C(=O)N/N=C/c2ccccc2OC(=O)c2ccccc2)cc1	64.1*	0.6	7.7	0.4	36.7	-4.7
CC(C)CCNC(=O)c1ccc2c(c1)N(Cc1ccccc1)C(=O)CS2=O (stereo not given)	13.0	0.5	-2.4	0.9	50.3*	1.4
COc1ccc(C=NCC2COc3ccccc3O2)cc1OC (stereo not given)	-7.1	1	2.5	1.1	-1.2	5.2
O=C(COc1ccccc1)NNc1c2ccccc2nc2ccccc12	15.4	3.2*	-4.3	0.8	-221.9	43.9*
C=CCn1c(=O)c2c(C)c(C)sc2n2c(Nc3ccccc3)nnc12	10.7	0.7	2.4	0.9	27.9	17.2
COc1cc(S(=O)(=O)N2CCCCC2)ccc1NC(=O)Cc1ccccc1	-24.5	0.5	-4.5	1.2	49.7	4.8
CCOC(=O)c1sc2nc(NC(=O)COc3ccccc3)sc2c1C	51.3*	0.1	0.0	0.5	86.2*	-2.1
CC(=O)Nc1sc2c(c1CN1CCN(C)CC1)CCCC2	19.9	1.1	0.0	0.8	-12.1	-2.4
COC(=O)C(CC(C)C)NC(=O)c1ccc(F)cc1 (stereo not given)	15.3	1	23.4	0.8	2.7	-2.8
O=C(CCCn1c(SCC(=O)NCC2CCCO2)nc2ccccc2c1=O)NCC1CCCO1 (stereo not given)	24.1	0.6	-11.8	0.8	43.5	5.7
